Values joined by “and” are separate entries in the source; they are usually repeats but may differ in a detail not shown here. Equal entries are not always repeated. Among all 16,000 compounds or so, about 4,000 (25%) were called active. Not shown: some 26% with an inconclusive outcome. A selection follows. Values without a mark were called inactive. The call rests on the fitted dose curve; in most records, active means well fitted curve in the direction sought with a large enough effect; inconclusive means small, poorly fitted or top-dose-only effect, or effect the other way; inactive means no such curve, though single readings can be large or run the other way.
These compounds were tested against Cytochrome P450 2C9 (Homo sapiens) (UniProt P11712) (assay: Cytochrome panel assay with activity outcomes). Details: recombinant CYP, pro-luciferin dealkylation, luminescence, p450-cyp2c9; series mostly up to 57.1 µM; activity, negative = inhibition: at the top concentration.
Chain of Cytochrome P450 2C9 (Homo sapiens) (P11712 whole entry, looked up): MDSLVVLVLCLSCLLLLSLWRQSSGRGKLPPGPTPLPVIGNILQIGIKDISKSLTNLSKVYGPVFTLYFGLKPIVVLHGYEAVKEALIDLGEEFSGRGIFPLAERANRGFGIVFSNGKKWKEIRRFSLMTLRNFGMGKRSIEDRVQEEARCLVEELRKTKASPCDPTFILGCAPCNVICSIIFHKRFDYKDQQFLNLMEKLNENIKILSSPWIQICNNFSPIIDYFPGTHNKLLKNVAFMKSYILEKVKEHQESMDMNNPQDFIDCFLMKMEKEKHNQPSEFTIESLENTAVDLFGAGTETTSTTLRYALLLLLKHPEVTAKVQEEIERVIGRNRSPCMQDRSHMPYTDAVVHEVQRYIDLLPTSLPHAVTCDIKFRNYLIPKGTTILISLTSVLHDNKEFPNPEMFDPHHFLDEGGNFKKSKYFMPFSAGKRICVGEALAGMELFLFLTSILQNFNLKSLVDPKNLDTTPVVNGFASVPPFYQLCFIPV
On the % scale 0 is the no-effect control and ±100 the full control effect.

| SMILES | AC50 | activity, negative = inhibition |
| --- | --- | --- |
| Cc1nc(-c2cccnc2)sc1C(N)=O |  | -10.5% |
| COc1cc2c(cc1OC)-c1cc3ccc(OC)c(OC)c3c[n+]1CC2 |  | -16.3% [at 25.6 µM] |
| Cc1ccc([N+](=O)[O-])cc1NC(=S)NC(=O)CC(C)(C)C | 2.24 µM (active) |  |
| CC(=O)c1cccc(NC(=O)/C(=C\c2ccco2)NC(=O)c2cccs2)c1 | 8.91 µM (active) |  |
| CO[C@H]1COC(=O)[C@H]2CCCN2C(=O)C/C=C\[C@@H](C)[C@H](OC)COC(=O)C/C=C\[C@@H]1C |  | 13.8% [at 11.4 µM] |
| Cn1c(=O)c(-c2ccc(F)cc2)nc2cncnc21 |  | 7.67% |
| Nc1ncncc1-c1ccc([N+](=O)[O-])cc1 |  | 34.9% |
| S=C(Nc1ccc2c(c1)Cc1ccccc1-2)Nc1ccc2c(c1)Cc1ccccc1-2 |  | 1.69% [at 11.4 µM] |
| Cn1c(=O)c2c(nc(Cc3ccccc3)n2CC(=O)O)n(C)c1=O |  | -4.06% [at 11.4 µM] |
| COC(=O)CNC(c1ccccc1Cl)c1cc(Br)ccc1NC(=O)CCN1CCOCC1 (stereo not drawn) | 15.8 µM (active) |  |
| NCC[C@H](N)C(=O)O |  | 0.553% [at 11.4 µM] |
| C1CCN(CC[C@@H]2CCCCN2)CC1 |  | 12.5% [at 11.4 µM] |
| COc1ccc(Nc2ncc(C(=O)N3CCN(c4ccc(F)cc4)CC3)c3ccccc23)cc1 | 2.24 µM (active) |  |
| CCCN=C(N)NCCC[C@H](N)C(=O)O | 3.98 µM (active) |  |
| COc1ccc(NC(=O)N2CC[C@@]3(CCCN(C(=O)c4cccn4C)C3)C2)cc1 |  | -3.34% |
| N#Cc1c(NC(=O)CCC(=O)O)ccc2ccccc12 |  | -7.5% [at 11.4 µM] |
| CO[C@H]1COC(=O)C/C=C\[C@H](C)COC(=O)[C@@H](OCc2ccccc2)/C=C\[C@@H]1C |  | -4.97% [at 11.4 µM] |
| O=[N+]([O-])c1ccc(Cl)c(-c2ccc(/C=N/c3c(-c4ccco4)nc4ccccn34)o2)c1 |  | 7.09% |
| COc1cccc(OC)c1OCCCN1CCOCC1 |  | 10.6% |
| COCCn1c(=O)c(CCc2ccccc2)nc2cnc(Oc3cccc(Cl)c3)nc21 | 1 µM (active) |  |
| O=C(CN1CCN(S(=O)(=O)c2ccccc2)CC1)NC(=O)NCc1ccccc1 |  | -15.7% |
| CN(C)c1ncc2nc(-c3ccccc3)c(=O)n(Cc3ccc(F)cc3)c2n1 |  | -9.82% |
| CCCCC#Cc1nc(NC)c2ncn([C@@H]3O[C@@H](CO)[C@H](O)[C@H]3O)c2n1 | 0.631 µM (active) |  |
| COc1ccc(S(=O)(=O)N(CCc2ccccc2)CC(=O)N2CCOCC2)cc1 |  | -22.5% |

| SMILES | AC50 | activity, negative = inhibition |
| --- | --- | --- |
| COc1cc(NC(=O)c2cc3nc(-c4ccccc4)cc(-c4ccccc4)n3n2)cc(OC)c1OC | 2.24 µM (active) |  |
| CCCn1nc(Oc2nc(NCC)nc(NC(C)C)n2)ccc1=O |  | -18.8% |
| CC(C)=NOCc1cccc(-c2cc(-c3ccccc3)no2)c1 | 3.98 µM (active) |  |
| CC(C)c1ccc(Cn2ccc3c4c(N)nc(NC5CC5)nc4ccc32)cc1 |  | -0.13% |
| c1cncc(CNc2ccnc(-c3ccc4c(c3)OCO4)n2)c1 |  | -9.36% [at 2.29 µM] |
| CC1Cc2ccccc2N1C(=O)Cn1c(=O)cc(O)c2ccccc21 (stereo not drawn) | 14.1 µM (active) |  |
| CC(=O)N1CCN(C(=O)CC2OC(=O)c3ccccc32)CC1 (stereo not drawn) | 15.8 µM (active) |  |
| COCCn1c(=O)c(-c2cccc(Cl)c2)nc2cncnc21 |  | -28.7% |
| COCCn1c(=O)c(-c2ccccc2)nc2cnc(Oc3ccc(OC)cc3)nc21 | 10 µM (active) |  |
| CC(C)=CCC/C(C)=C/CO/N=C1/C[C@@H](O)[C@@H](O)[C@@H]2[C@@H]3C(=O)N(C4CCCCC4)C(=O)[C@H]3CC[C@H]12 |  | -5.92% [at 11.4 µM] |
| Cc1ccc(Cl)c(Nc2ccccc2C(=O)O)c1Cl | 7.94 µM (active) and 1.26 µM (active) |  |
| CO[C@@H]1COC(=O)[C@H](Cc2ccccc2)NC(=O)C/C=C\[C@@H](C)[C@H](OC)COC(=O)[C@@H](C)NC(=O)C/C=C\[C@H]1C |  | -11.8% [at 11.4 µM] and -14.5% [at 11.4 µM] |
| Cc1ccc(S(=O)(=O)N[C@H](CN)C(=O)O)cc1 |  | -0.685% [at 11.4 µM] |
| COc1ccc(NC(=O)NCc2cccn2C)c(OC)c1 |  | 2.26% |
| CC1=C(C(=O)OCc2ccccc2)C(c2cccnc2)c2c(n(C)c(=O)n(C)c2=O)N1 (stereo not drawn) | 4.47 µM (active) |  |
| COc1ccc([C@@H](Nc2ncccn2)c2cc3c(cc2O)OCO3)cc1 | 3.16 µM (active) |  |
| FC(F)(F)c1ccccc1-c1cncnc1Nc1ccccc1 |  | -0.414% [at 2.29 µM] |
| Cc1ccc(C)c(-c2cc(C(=O)Nc3sc(C)c(C)c3C(N)=O)c3ccccc3n2)c1 | 0.794 µM (active) |  |
| CCCn1c(=O)c2[nH]c(C3CCCC3)nc2n(CCC)c1=O |  | -16.3% |
| COC(=O)[C@@]1(Cc2ccc(F)cc2)[C@H]2c3cc(C(=O)N(C)C)n(Cc4ccc(C(F)(F)F)nc4)c3C[C@H]2CN1C(=O)c1ccccc1 | 25.1 µM (active) |  |
| COC(=O)Nc1nc2ccc(SC(C)C)cc2[nH]1 |  | -5.69% [at 25.6 µM] |
| O=C(NCC1CCCO1)C1CCC(=O)N1CCc1ccccc1 (stereo not drawn) |  | 29.1% |
| C[C@@H](C(=O)Nc1ccc2ccccc2c1)[C@H]1C[C@]1(C)[C@H](NC(=O)c1cnccn1)c1ccccc1 | 5.01 µM (active) |  |
| CC(=O)OC[C@@H]1O[C@@H](O/N=C2/C[C@@H](O)[C@@H](O)[C@@H]3[C@@H]4C(=O)N(C[C@@H]5CCCO5)C(=O)[C@H]4CC[C@H]23)[C@H](OC(C)=O)[C@H](OC(C)=O)[C@@H]1OC(C)=O |  | 5.35% [at 11.4 µM] |
